A selection: hits, their analogues and other compounds. The true share with any hit is near 14%.
Pf growth 96h: Primary qHTS for delayed death inhibitors of the malarial parasite plastid, 96 hour incubation | P. falciparum luciferase reporter growth, 96 h | Potency, µM (highest dose often 28.7 µM), most hits filed as inhibitors | hit rate 6.9% among 320,000 | AID 504834, 2011
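Two-generation exposure (96 h) targets delayed-death phenotype. Reporter parasites carrying integrated firefly luciferase, in red cells at 2% hematocrit and 0.05% parasitemia final, kept at 37 C, 5% CO2; luminescence loss indicates inhibition.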
Pf growth 48h: Primary qHTS for delayed death inhibitors of the malarial parasite plastid, 48 hour incubation; hit rate 5.9% among 310,000; P. falciparum luciferase growth in erythrocytes, 48 h; Potency, µM (titrated, usually from 28.7 µM), most hits filed as inhibitors
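Luminescence readout; reporter = integrated firefly luciferase in P. falciparum. RBC culture at 2% hematocrit, 0.1% parasitemia final, 37 C/5% CO2; decreased signal taken as growth inhibition.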
Giardia FBPA inh: qHTS Assay for Inhibitors of Fructose-1,6-bisphosphate Aldolase from Giardia Lamblia; A8B2U2; purified Giardia FBPA; Potency, µM (top dose mostly 59.6 µM), usual class: inhibitors; hit rate 0.71% among 290,000; note: nearly all actives have a fitted effect of over 55% in size
Target sequence (A8B2U2 whole entry, looked up): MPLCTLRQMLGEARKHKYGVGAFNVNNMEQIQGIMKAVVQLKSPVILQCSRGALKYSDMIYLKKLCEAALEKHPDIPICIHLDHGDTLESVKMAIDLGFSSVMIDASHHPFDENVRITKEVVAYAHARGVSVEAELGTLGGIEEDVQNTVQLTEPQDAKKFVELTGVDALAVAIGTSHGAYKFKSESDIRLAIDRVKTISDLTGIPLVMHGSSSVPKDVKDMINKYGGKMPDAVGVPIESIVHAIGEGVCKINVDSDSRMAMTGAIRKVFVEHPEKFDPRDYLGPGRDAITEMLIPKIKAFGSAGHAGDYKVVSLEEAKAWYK
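40 nM FBPA preincubated 10 min at RT with compound (up to 57.5 uM final), then substrate plus GAPDH/TPI/NAD/arsenate coupling and diaphorase/resazurin added. Fluorescence read after 20 min at RT, 525/598 nm.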
Sm TGR inh: qHTS Assay for the Inhibitors of Schistosoma Mansoni Peroxiredoxins. hit rate 3% among 360,000. Potency, µM (top dose mostly 114 µM), usual class: inhibitors. purified TGR, DTNB reduction, TNB absorbance 405 nm. AID 485364, 2010. Schistosoma mansoni thioredoxin glutathione reductase (TGR), Q962Y6; note: nearly all actives have a fitted effect of over 60% in size
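TGR 20 nM + NADPH 100 uM (dispensed conc.), cpd preinc 15 min RT; start with NADPH (500 uM addition) then DTNB (15 mM addition). Kinetic TNB absorbance, 405 nm filter. Four-parameter Hill fit across titration.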
HCMV antiviral: qHTS Assay for inhibitors of the human cytomegalovirus (HCMV); HFF cells, HCMV-luciferase reporter, 72 h; active compounds read low; activity change, negative = inhibition, % at 57.5 µM; hit rate 4.5% among 410,000; in the data active = activity change below about -60%; inconclusive = no clear call, values can overlap the other calls; inactive = above about -39%
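Two-dose cell screen: HFF monolayers treated with compounds and infected with luciferase-expressing HCMV at 1 PFU/cell, 72 h at 37C, then lysed for luciferase measurement.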
Each line names hits and unclear results; the compound was inactive in the other large screens; ! = repeats disagree. Unless noted, calls come from the whole dose curve; as a rule, active = well fitted curve in the direction sought with a large enough effect; inconclusive = small, poorly fitted or top-dose-only effect, or another doubt; inactive = no such curve, though single readings can be large; an effect the other way counts as inactive or inconclusive.

COc1ccc(C2CC(c3ccc4ccccc4c3)=NN2C(=O)CN2C(=O)CCC2=O)cc1 (centres undefined)	Pf growth 96h inconclusive, Pf growth 48h 9.3µM
COc1ccc(-c2noc(CCC(=O)N3CCN(c4ccc(C(F)(F)F)cc4)CC3)n2)cc1	none (no result: Pf growth 96h, Pf growth 48h, Giardia FBPA inh, Sm TGR inh)
CC1(C)OC(=O)C(=Cc2ccc(-c3ccc(Cl)c(C(=O)O)c3)o2)C(=O)O1	Pf growth 96h inconclusive, Pf growth 48h 15µM
CCCn1c(N)c(C(=O)CSc2nnc(-c3c[nH]c4ccccc34)n2C2CC2)c(=O)[nH]c1=O	none (no result: Pf growth 96h, Pf growth 48h, Giardia FBPA inh, Sm TGR inh)
CCCCCC(=O)NNC(=S)NC(=O)c1ccccc1[N+](=O)[O-]	Pf growth 96h inconclusive, Pf growth 48h inconclusive
COc1ccc(CNC(=O)c2ccc(NC(=O)C3=CSCCO3)cc2)cc1	Pf growth 96h inconclusive (no result: Giardia FBPA inh)
CCOCCCn1c(=N)c(C(=O)NCC2CCCO2)cc2c(=O)n3cccc(C)c3nc21 (centres undefined)	HCMV antiviral -67 (no result: Pf growth 96h, Pf growth 48h, Giardia FBPA inh)
Cc1ccc(S(=O)(=O)NCCC2=CCCCC2)cc1C(N)=O	Pf growth 96h 10µM, HCMV antiviral -75 (no result: Giardia FBPA inh)
C=CCSC1=C(C#N)C(c2ccccc2Cl)CC(=O)N1 (centres undefined)	Pf growth 96h 3.3µM
COc1cc(-c2oc3cc(O)cc(O)c3c(=O)c2OC[C@@H]2OC(O[C@@H]3O[C@@H](C)[C@H](O)[C@@H](O)[C@H]3O)[C@@H](O)[C@H](O)[C@@H]2O)ccc1O (some centres undefined)	none (no result: Pf growth 96h, Pf growth 48h, Sm TGR inh, HCMV antiviral)
COc1ccc(CNS(=O)(=O)c2ccc3c(c2)CCN3C(=O)C2CC2)cc1	HCMV antiviral -62 (no result: Pf growth 48h)
N#Cc1c(NC(=O)COC(=O)C2CC3C=CC2C3)oc(-c2ccccc2)c1-c1ccccc1 (centres undefined)	Pf growth 96h 9.3µM
FC(F)(F)c1cccc(-n2cc(-c3ccccc3)c3c(N4CCCCC4)ncnc32)c1	none (no result: Pf growth 96h, Pf growth 48h, Giardia FBPA inh)
COc1ccc(C[C@H]2CN3C(=NC[C@@H]3Cc3ccccc3)N2CCNC(=O)c2ccc(C)c(Br)c2)cc1	Pf growth 96h 5.2µM, Pf growth 48h inconclusive, Sm TGR inh 11µM (no result: HCMV antiviral)
CCNc1ncnc2c1cnn2C1CCCO1 (centres undefined)	none (no result: Pf growth 96h, Pf growth 48h, Giardia FBPA inh, Sm TGR inh)
Cc1cc(Nc2nc3ccccc3nc2Cl)n(-c2ccccc2C)n1	Pf growth 96h 1.47µM, Pf growth 48h 1.47µM, HCMV antiviral inconclusive
CC(c1ccccc1)C(Cc1nc2ccccc2[nH]1)c1nc2ccccc2[nH]1 (centres undefined)	Pf growth 48h 7.4µM (no result: HCMV antiviral)
CC(=O)Nc1ccc(S(=O)(=O)Nc2cccc3cccnc23)cc1	HCMV antiviral -82.8
NC(=O)CC(NC(=O)Cc1cccc2ccccc12)c1ccc(NCCOc2ccccc2)c([N+](=O)[O-])c1 (centres undefined)	Pf growth 96h inconclusive, Pf growth 48h inconclusive, HCMV antiviral -68.5
COCOCCn1cc(CN2CCS(=O)(=O)N(Cc3ccc(-c4ccc(F)nc4)cc3)C(CC(C)C)C2=O)nn1 (centres undefined)	none (no result: Pf growth 96h, Pf growth 48h, Giardia FBPA inh, Sm TGR inh)
COCOc1ccc(OC)cc1C(=O)/C=C/c1ccc(OC)c(Br)c1	none (no result: Pf growth 96h, Pf growth 48h, Sm TGR inh, HCMV antiviral)
Cc1cc(C)nc(NC(=NCCc2c[nH]c3ccccc23)NC(=O)c2ccco2)n1	Pf growth 96h 5.9µM, Pf growth 48h 6.6µM
COc1ccc(N(CC(=O)N2CCN(Cc3ccccc3)CC2)S(C)(=O)=O)cc1	none
CCCCn1c(=O)[nH]c(=O)c2c1nc(CN1C(=O)c3ccccc3S1(=O)=O)n2CCC	Pf growth 96h inconclusive, Pf growth 48h inconclusive
CN(c1cccc(Cl)c1)S(=O)(=O)c1cccc(C(=O)NCc2ccncc2)c1	Pf growth 96h inconclusive, Sm TGR inh inconclusive, HCMV antiviral inconclusive (no result: Giardia FBPA inh)
C[C@H](CO)N1C[C@H](C)[C@@H](CN(C)S(=O)(=O)c2cn(C)cn2)Oc2ccc(NC(=O)Cn3cnnn3)cc2C1=O	none (no result: Pf growth 96h, Pf growth 48h, Giardia FBPA inh, Sm TGR inh)
NCCNc1ccc([N+](=O)[O-])c(Sc2nc3ccccc3[nH]2)c1	Pf growth 96h 13µM, Pf growth 48h inconclusive
O=S(=O)(c1ccc(Cl)c(NC(=S)N/N=C/c2c(F)cccc2F)c1)N1CCOCC1	Pf growth 96h inconclusive
Nc1ccccc1C#CCCCCO	none
COc1cccc(/C=C2\SC(=S)N(CC(=O)N(C)C3CCS(=O)(=O)C3)C2=O)c1 (centres undefined)	none

Bioassay records deposited in PubChem by National Center for Advancing Translational Sciences (NCATS).
